Data reported in PubChem BioAssay (EPA / NIEHS).
Records with an inconclusive call do not appear. Calls of active or inactive are those of the source. How the source made its calls, unless noted: active means hit-call score of the fitted dose curve at least 0.9, where 1 is the maximum; inconclusive means response in the unintended direction; inactive means score below 0.9.

Assays:
TIMP1, TIMP1 (gene 7076) = test: LTEA_HepaRG_TIMP1: Life Technologies and Expression Analysis (LTEA) Assay for TIMP1 using HepaRG (AID 2283534; active means hit-call score of the fitted dose curve at least 0.9, where 1 is the maximum; inactive means score below 0.9); details: mRNA level, 48 h; actives raise or lower the signal
In short: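 Readout is TIMP1 mRNA level measured by qRT-PCR and normalized to three housekeeping genes. Human HepaRG cells were treated for 48 h in duplicate at eight concentrations up to 100 uM (0.5% DMSO); gain or loss fitted against DMSO.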

[1] = read-out: Tumor necrosis factor receptor 1 (TNFRSF1A), TNFRSF1A (gene 7132); test: LTEA_HepaRG_TNFRSF1A: Life Technologies and Expression Analysis (LTEA) Assay for Tumor necrosis factor receptor 1 (TNFRSF1A) using HepaRG (AID 2283535; active means hit-call score of the fitted dose curve at least 0.9, where 1 is the maximum; inactive means score below 0.9); details: mRNA level, 48 h; actives raise or lower the signal
In short: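 Read-out is TNFRSF1A transcript level by TaqMan qRT-PCR, normalized to three housekeeping genes, scored as gain or loss of signal versus 0.5% DMSO. Human HepaRG cells received test chemicals for 48 h at up to 100 uM (half-log series).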

[2] = read-out: UDP glucuronosyltransferase (UGT1A1), UGT1A1 (gene 54658); test: LTEA_HepaRG_UGT1A1: Life Technologies and Expression Analysis (LTEA) Assay for UDP glucuronosyltransferase (UGT1A1) using HepaRG (AID 2283538; active means hit-call score of the fitted dose curve at least 0.9, where 1 is the maximum; inactive means score below 0.9); details: mRNA level, 48 h; actives raise or lower the signal
In short: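 Differentiated human HepaRG cells in serum-free induction medium were exposed in duplicate for 48 h to eight half-log concentrations up to 100 uM in 0.5% DMSO. UGT1A1 mRNA was quantified by TaqMan qRT-PCR, normalized to ACTB, GAPDH and POLR2A, and fitted bidirectionally against DMSO.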

[3] = read-out: X-box binding protein 1 (XBP1), XBP1 (gene 7494); test: LTEA_HepaRG_XBP1: Life Technologies and Expression Analysis (LTEA) Assay for X-box binding protein 1 (XBP1) using HepaRG (AID 2283540; active means hit-call score of the fitted dose curve at least 0.9, where 1 is the maximum; inactive means score below 0.9); details: mRNA level, 48 h; actives raise or lower the signal
In short: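 Transcript levels of XBP1, measured by qRT-PCR and normalised to three housekeeping genes, were fitted bidirectionally relative to 0.5% DMSO controls. Human HepaRG cells received eight-point half-log dilutions from 100 uM for 48 h.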

[4] = LTEA_HepaRG_LDH_cytotoxicity: Cytotoxicity Assessment in the Life Technologies and Expression Analysis (LTEA) Assay (AID 2283563);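 on AC50: LDH activity released into spent culture medium as a marker of cell death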
In short: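 Cells were thawed and plated for 48 h. Medium was then replaced with serum-free induction medium. Chemicals (8 half-log points, maximum 100 uM, 0.5% DMSO) were added in duplicate for 48 h, after which spent medium was assayed for LDH.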

[5] = ATG_XTT_Cytotoxicity: Cytotoxicity Assessment in the Attagene TRANS-FACTORIAL HepG2 Assay (AID 2283584);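 on AC50: cells exposed to compound for 24 h before reading; active means loss of viability signal versus DMSO baseline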
In short: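 Cells: human HepG2, transiently transfected with MRTU reporter constructs. Exposure 24 h. Readout: XTT, cell number. Baseline/neg ctrl DMSO; loss-of-signal scored.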

[6] = molecular target: Cellular tumor antigen p53 (Homo sapiens) (UniProt P04637); test: TOX21_p53_BLA_p2_ratio: Tox21 HCT-116 p53 Agonism Beta-lactamase Assay, Ratio, Phase 2 (AID 2283592)
Chain of Cellular tumor antigen p53 (Homo sapiens) (P04637 whole entry, looked up): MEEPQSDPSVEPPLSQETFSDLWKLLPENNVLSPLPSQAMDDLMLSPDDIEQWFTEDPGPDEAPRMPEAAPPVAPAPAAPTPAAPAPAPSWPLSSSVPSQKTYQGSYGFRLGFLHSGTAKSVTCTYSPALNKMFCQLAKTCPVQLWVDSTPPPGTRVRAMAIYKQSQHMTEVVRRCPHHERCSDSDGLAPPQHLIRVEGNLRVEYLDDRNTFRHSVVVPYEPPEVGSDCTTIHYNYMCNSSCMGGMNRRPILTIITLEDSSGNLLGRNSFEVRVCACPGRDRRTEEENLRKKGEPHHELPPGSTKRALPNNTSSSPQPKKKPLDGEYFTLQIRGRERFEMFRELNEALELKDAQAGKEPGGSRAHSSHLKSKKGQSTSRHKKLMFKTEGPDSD
In short: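 HCT116 p53-bla; 4000 cells/well; 5 h pre-incubation; cpd in DMSO, 217-fold dilution; 16 h 37C/5% CO2; CCF4-AM 2 h RT; Ex 405, Em 460/530 ratio; DMSO = baseline; positive fitting direction.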

[7] = TOX21_p53_BLA_p3_viability: Viability Assessment in the Tox21 HCT-116 p53 Agonism Beta-lactamase Assay, Phase 3 (AID 2283593);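 further: cells exposed to compound for 16 h before reading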
In short: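 HCT-116 cells (4000/well) rested 5 h at 37C, then got DMSO compounds by pin tool (217-fold dilution) for 16 h at 37C, 5% CO2. After the bla read, CellTiter-Glo was added and luminescence read at 30 min, room temperature.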

[8] = molecular target: Cellular tumor antigen p53 (Homo sapiens) (UniProt P04637); test: TOX21_p53_BLA_p3_ratio: Tox21 HCT-116 p53 Agonism Beta-lactamase Assay, Ratio, Phase 3 (AID 2283596)
In short: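 HCT116 p53-bla cells (4000/well) given compound in DMSO (217-fold dilution) after 5 h, incubated 16 h at 37C. CCF4-AM substrate 2 h at room temperature; 460/530 nm emission ratio, gain fitted against DMSO.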

[9] = TOX21_p53_BLA_p4_viability: Viability Assessment in the Tox21 HCT-116 p53 Agonism Beta-lactamase Assay, Phase 4 (AID 2283597);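 further: hits lower the luminescence signal meaning cytotoxicity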
In short: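 Cells plated, 5 h pre-incubation; DMSO compounds pinned (217-fold dilution); 16 h, 37C/5% CO2; CCF4-AM 2 h RT; CellTiter-Glo 30 min RT; luminescence read.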

[10] = molecular target: Cellular tumor antigen p53 (Homo sapiens) (UniProt P04637); test: TOX21_p53_BLA_p5_ratio: Tox21 HCT-116 p53 Agonism Beta-lactamase Assay, Ratio, Phase 5 (AID 2283599)
In short: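 HCT-116 cells carrying a p53-inducible beta-lactamase reporter were seeded at 4000 cells/well and dosed after 5 h with compound in DMSO (217-fold dilution). After 16 h at 37C, CCF4-AM substrate was added for 2 h, and the 460/530 nm emission ratio was scored as gain-of-signal versus DMSO.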

[11] = molecular target: Cellular tumor antigen p53 (Homo sapiens) (UniProt P04637); test: TOX21_p53_BLA_p4_ratio: Tox21 HCT-116 p53 Agonism Beta-lactamase Assay, Ratio, Phase 4 (AID 2283601)
In short: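 HCT116 cells carrying an inducible beta-lactamase reporter were plated at 4000 cells/well, rested 5 h, then exposed to compounds in DMSO (217-fold dilution) for 16 h at 37C. CCF4-AM substrate was loaded 2 h at room temperature; 460/530 nm emission ratio scored gain-of-signal versus DMSO.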

[12] = Tanguay_ZF_120hpf_MORT_legacy: (Legacy) Oregon State University Tanguay Lab 120 Hour Post-fertilization zebrafish Assay for Mortality (AID 2283633);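 on AC50: fitted as increase in binary mortality versus DMSO negative control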
In short: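 5D WT zebrafish, chorion removed 4 hpf; 1 embryo/well from 6 hpf; static exposure to 120 hpf, 28C, dark, sealed. Final DMSO 0.64%. Readout: binary mortality, brightfield, 24 + 120 hpf; DMSO as negative control.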

[13] = Tanguay_ZF_120hpf_YSE_legacy: (Legacy) Oregon State University Tanguay Lab 120 Hour Post-fertilization zebrafish Assay for Yolk Sac Edema (AID 2283634);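 on AC50: actives raise the incidence of yolk sac edema above the DMSO baseline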
In short: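 Dechorionate (pronase, 4 hpf) → place one 6 hpf embryo per well → static compound exposure, sealed and foil-covered, 28C, to 120 hpf → record yolk sac edema as present or absent. Final DMSO 0.64%.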

[14] = Tanguay_ZF_120hpf_AXIS_legacy: (Legacy) Oregon State University Tanguay Lab 120 Hour Post-fertilization zebrafish Assay for Body Axis Malformation (AID 2283635);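 on AC50: potency for an increased fraction of larvae scored with body axis malformation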
In short: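 Chorion is removed with pronase at 4 hpf, then single 6 hpf embryos are dosed (final DMSO 0.64%) and held statically at 28C in sealed, foil-covered plates. At 120 hpf body axis malformation is recorded as present or absent.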

[15] = Tanguay_ZF_120hpf_EYE_legacy: (Legacy) Oregon State University Tanguay Lab 120 Hour Post-fertilization zebrafish Assay for Eye Malformation (AID 2283636);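 further: binary presence or absence of eye malformation scored by brightfield in 120 hpf larvae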
In short: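 Dechorionated wild-type Tropical 5D zebrafish embryos were exposed statically from 6 hpf, one per well, to 120 hpf at 28C in sealed, foil-covered plates with 0.64% DMSO. Eye malformation was scored present/absent by brightfield microscopy against DMSO controls.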

[16] = Tanguay_ZF_120hpf_SNOU_legacy: (Legacy) Oregon State University Tanguay Lab 120 Hour Post-fertilization zebrafish Assay for Snout Malformation (AID 2283637)
In short: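 Tropical 5D wild-type zebrafish embryos, dechorionated with pronase at 4 hpf, were exposed singly from 6 hpf to 120 hpf statically at 28C in 0.64% DMSO. Snout malformation was scored present/absent by brightfield microscopy, fitted against DMSO.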

[17] = Tanguay_ZF_120hpf_JAW_legacy: (Legacy) Oregon State University Tanguay Lab 120 Hour Post-fertilization zebrafish Assay for Jaw Malformation (AID 2283638)
In short: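 Steps: dechorionate 4 hpf embryos (pronase); plate 1/well at 6 hpf; add test chemical, 0.64% DMSO final; seal, cover, hold at 28C statically to 120 hpf; score jaw defect presence/absence microscopically. Dead embryos not scored.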

[18] = read-out: UDP glucuronosyltransferase (UGT1A6), UGT1A6 (gene 54578); test: LTEA_HepaRG_UGT1A6: Life Technologies and Expression Analysis (LTEA) Assay for UDP glucuronosyltransferase (UGT1A6) using HepaRG (AID 2283539; active means hit-call score of the fitted dose curve at least 0.9, where 1 is the maximum; inactive means score below 0.9); details: mRNA level, 48 h; actives raise or lower the signal
In short: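 HepaRG, 48 h post-plating switch to serum-free induction medium; chemical 48 h, 100 uM top, half-log x8, duplicate, 0.5% DMSO. Phenobarbital 1mM induction control. UGT1A6 mRNA by TaqMan qRT-PCR; gain/loss fit vs DMSO.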

Measured: AC50

C[C@]12C=CC(=O)C=C1CC[C@H]1[C@@H]3C[C@@H](O)[C@](O)(C(=O)CO)[C@@]3(C)C[C@H](O)[C@@]12F
not listed: [18]
inactive: all other assays above

Cn1c(=O)c2[nH]cnc2n(C)c1=O
active: [1] 0.276 µM
not listed: [7] | [17] | [18]
inactive: all other assays above

O=C(N[C@H](CO)[C@H](O)c1ccc([N+](=O)[O-])cc1)C(Cl)Cl
inactive: [5] | [6] | [7] | [8] | [9] | [10] | [11]

CCCCN1C(=O)[C@@H]([C@H](O)C2CCCCC2)NC(=O)C12CCN(Cc1ccc(Oc3ccc(C(=O)O)cc3)cc1)CC2
active: [1] 6.08 µM | [2] 2.79 µM | [3] 3.25 µM | [4] 37.5 µM | [6] 38.1 µM | [8] 48.8 µM | [10] 63.7 µM | [11] 57.9 µM
inactive: TIMP1, TIMP1 (gene 7076) | [9] | [12] | [13] | [14] | [16] | [17]

CCCCCCCCCCCCCCCCOS(=O)(=O)O
active: TIMP1, TIMP1 (gene 7076) 0.351 µM | [5] 79 µM | [9] 36.5 µM
not listed: [17] | [18]
inactive: all other assays above

OCCNCCO
active: [2] 9.92 µM | [3] 50 µM
not listed: [6] | [7] | [8] | [9] | [10] | [11]
inactive: all other assays above

COc1cc2c(c(OC)c1OC)-c1ccc(OC)c(=O)cc1[C@@H](NC(C)=O)CC2
active: [2] 0.113 µM | [3] 0.218 µM | [13] 27.1 µM
inactive: TIMP1, TIMP1 (gene 7076) | [1] | [4] | [5] | [12] | [14] | [15] | [16]

O=C(O)CO
inactive: [5]

CC(C)CCCCCCOC(=O)C1CCCCC1C(=O)OCCCCCCC(C)C (centres undefined)
active: [1] 0.00316 µM
inactive: TIMP1, TIMP1 (gene 7076) | [2] | [3] | [4] | [12] | [13] | [15] | [16] | [17]

OCCOCCOCCO
not listed: [16] | [18]
inactive: all other assays above

O=C1CN(N=Cc2ccc([N+](=O)[O-])o2)C(=O)N1
not listed: [13] | [14] | [17] | [18]
inactive: all other assays above

CC[C@H](C)C(=O)O[C@H]1C[C@H](O)C=C2C=C[C@H](C)[C@H](CC[C@@H](O)C[C@@H](O)CC(=O)O)[C@H]21
not listed: [6] | [7] | [8] | [9] | [10] | [11] | [12] | [17]
inactive: all other assays above

COS(C)(=O)=O
not listed: [5] | [6] | [7] | [8] | [9] | [10] | [11] | [18]
inactive: all other assays above

c1ccc(C(O[C@@H]2CCCN(CCc3ccc4c(c3)OCO4)C2)c2ccccc2)cc1
active: [1] 85.9 µM | [2] 79.1 µM | [4] 74.7 µM | [6] 70.1 µM | [13] 24.7 µM | [14] 34.7 µM | [15] 36.5 µM | [16] 44.2 µM
not listed: [5] | [17] | [18]
inactive: all other assays above

c1ccc2ncccc2c1
not listed: [5] | [17] | [18]
inactive: all other assays above

c1ccc2c(c1)-c1cccc3c1c-2cc1ccccc13
inactive: [2] | [4] | [5] | [12] | [13] | [15] | [16]
active: TIMP1, TIMP1 (gene 7076) 4.93 µM | [1] 14.7 µM | [3] 12.7 µM

Cc1nc(-c2ccccn2)ncc1C(=O)Nn1cc(C)c2cc(F)ccc21
active: [2] 12 µM | [18] 78.5 µM
not listed: [5] | [6] | [7] | [8] | [9] | [10] | [11]
inactive: all other assays above

O=C(O)c1cccc(C[C@@H]2COc3ccc(OCc4nc5cc(F)ccc5s4)cc3[C@@H]2O)c1
active: [4] 75.6 µM | [12] 26 µM | [13] 5.39 µM | [14] 5.78 µM | [16] 3.99 µM
not listed: [5] | [7] | [17]
inactive: all other assays above

OCc1c[nH]c2ccccc12
active: [6] 86.5 µM | [11] 78.9 µM
inactive: [5] | [7] | [8] | [9] | [10]
